Rce1 inh – inhibitors of yeast Ras-converting enzyme; Q03530; yeast membranes, quenched prenylated peptide cleavage fluorescence; actives 0.27% (n = 290,000); calls only;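 active means fall in fluorescence gain of 50% or more versus controls, with final raw signal at or below 3038400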
MEKK2mut PB1 HTS – signal of MEK5 binding to mutant human MEKK2 PB1 domain; bead flow cytometry, Alexa488-MEK5 binding to MEKK2 mutant; percent response, % at 10 µM; actives 0.35% (n = 290,000); AID 1530; in the data active means percent response above about 24%, passing the limit was not always enough
MEKK3 PB1 HTS – raises or lowers MEK5 binding to the human MEKK3 PB1 domain; binding response (% of control), % at 10 µM; Q99759; AID 1529; bead-based flow cytometry, Alexa488-MEK5 binding to MEKK3; actives lie on both sides; 0 = blocked by unlabeled MEK5, 100 = vehicle; actives 1.4% (n = 290,000);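 active means binding response more than 3 SD above or below the average of its plate-row segment, actives on both sides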;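 further: Alexa488 bead fluorescence after subtracting the streptavidin-only scavenger bead signal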
Target sequence (Q99759 whole entry, looked up, the tested form may be a part): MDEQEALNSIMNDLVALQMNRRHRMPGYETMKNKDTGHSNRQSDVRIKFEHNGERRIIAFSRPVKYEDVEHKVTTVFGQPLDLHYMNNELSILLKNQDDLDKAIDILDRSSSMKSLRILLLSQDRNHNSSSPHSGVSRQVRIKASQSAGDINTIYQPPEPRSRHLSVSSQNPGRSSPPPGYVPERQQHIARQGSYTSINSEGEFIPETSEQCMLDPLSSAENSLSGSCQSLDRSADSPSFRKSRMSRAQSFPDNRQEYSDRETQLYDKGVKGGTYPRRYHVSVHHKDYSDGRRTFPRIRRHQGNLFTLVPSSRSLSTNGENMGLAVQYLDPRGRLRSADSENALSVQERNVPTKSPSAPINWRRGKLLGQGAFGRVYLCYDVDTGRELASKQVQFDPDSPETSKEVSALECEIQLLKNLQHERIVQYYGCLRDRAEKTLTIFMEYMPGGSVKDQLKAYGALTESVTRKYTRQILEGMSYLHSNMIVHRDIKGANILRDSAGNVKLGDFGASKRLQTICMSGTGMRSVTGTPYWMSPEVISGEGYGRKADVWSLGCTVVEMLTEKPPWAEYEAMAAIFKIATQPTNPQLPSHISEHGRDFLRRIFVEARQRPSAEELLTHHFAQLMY
MEKK2wt PB1 HTS – raises or lowers MEK5 binding to wildtype human MEKK2 PB1 domain; Q9Y2U5; AID 1531; bead flow cytometry, Alexa488-MEK5 binding to MEKK2 WT; actives lie on both sides; binding response (% of control), % at 10 µM; actives 1.1% (n = 290,000); in the data active means binding response below about 67% or above about 130%
UBC13 polyUb – human UBC13 polyubiquitination inhibition | UBC13 polyubiquitin chain formation, TR-FRET | actives 0.47% (n = 330,000) | P61088 | inhibition, % at 20 µM; in the data active means inhibition above about 45%, passing the limit was not always enough
Hits are given with their value; – = inactive; · = no result given; + = active, no number; [ ] = another dose, or the depositor's remark. This is a sample that favours compounds with a hit; in the whole collection about 2.5% have one here.

SMILES	Rce1 inh	MEKK2mut PB1 HTS	MEKK3 PB1 HTS	MEKK2wt PB1 HTS	UBC13 polyUb
O=C(O)CCC(=O)Nc1nc2nc(-c3ccccc3)cc(-c3ccccc3)n2n1	+	·	·	·	–
CCN(c1ccc(OC)cc1)S(=O)(=O)c1nnc(NC(=O)c2ccc(C)cc2)s1	–	–	–	–	–
COC(C/C=C/[C@@H](O)[C@H](C)OCc1ccccc1)OC	+	–	–	–	–
CCCCS(=O)(=O)N1CCN(S(=O)(=O)c2cccs2)CC1	–	–	–	–	–
Clc1cccc(CN2CCc3c([nH]c4ccccc34)C2)c1Cl	+	–	–	–	–
Cc1cc(C)nc(NC(=O)C2c3ccccc3Oc3ccccc32)n1	–	–	–	–	–
Cc1ccc(C2=Nc3ccccc3N(C(=O)c3ccccc3)C(C)C2)cc1 (configuration not stated)	–	–	–	–	–
CC1Cc2ccccc2N1C(=O)CNCCCN(C)C (configuration not stated)	–	·	·	·	–
COC(C/C=C/[C@H](O)[C@H](C)OCc1ccccc1)OC	+	–	–	–	–
Cc1ccc(C2=CC(C)(c3ccc(C)cc3)Nc3nc(C(F)(F)F)nn32)cc1 (configuration not stated)	–	–	–	–	–
CNc1nc(SCC(=O)Nc2ccccc2)nc(N2CCOCC2)n1	–	–	–	–	–
Cc1cc(=O)oc2c3c(cc(OCC(=O)N4CCC(C(=O)O)CC4)c12)OC(C)(C)CC3	+	–	–	–	–
COc1ccc(-c2oc3ccc(N4CCOCC4)cc3c2C#Cc2ccc(N)cc2)cc1	+	–	–	–	–
COc1cccc(CNS(=O)(=O)c2cc(CN3C(=O)c4cccnc4C3=O)ccc2OC)c1	–	–	–	–	–
CCN(CC)c1ccc(C=NCCNS(=O)(=O)c2ccc(C)cc2)cc1	–	–	–	-6.0	–
Cc1ccc(S(=O)(=O)NCC(=O)N2CCOCCOCCOCC2)cc1	–	–	–	–	–
O=c1c2oc3ccccc3c2ncn1Cc1ccc(Cl)cc1	–	–	–	–	–
Cc1ccc(S(=O)(=O)N2CCN(C(=O)COC(=O)C3CCC3)CC2)cc1	–	·	·	·	–
O=C(CNc1ccccc1Cl)Nc1cc(S(=O)(=O)N2CCOCC2)ccc1Cl	·	·	·	·	–
Cc1occc1-c1nnc(SCC(=O)Nc2ccccc2)n1C	–	–	–	-13	–
Cc1ccc(C2=NN(C(=O)CCCC(=O)O)C(c3ccc4c(c3)OCO4)C2)cc1 (configuration not stated)	–	–	–	–	–
Cc1cccc(N2C(=O)c3cccc4c(N5CCCCC5)c([N+](=O)[O-])cc(c34)C2=O)c1C	+	–	–	–	–
CC1(c2ccc(OCC#N)cc2)C=C(c2ccc(OCC#N)cc2)n2nc(C(F)(F)F)nc2N1 (configuration not stated)	+	–	–	–	–
COc1ccc(C#Cc2c(-c3ccsc3)oc3ccc(N4CCOCC4)cc23)cc1	–	–	–	–	–
O=C1c2ccccc2-c2onc3c(N4CCN(CCO)CC4)cc(N4CCN(C(=O)c5ccco5)CC4)c1c23	–	–	81.0[inhibitor]	–	–
SMILES	Rce1 inh	MEKK2mut PB1 HTS	MEKK3 PB1 HTS	MEKK2wt PB1 HTS	UBC13 polyUb
CCOc1cccc2sc(N(CCCN(C)C)C(=O)c3ccc(S(=O)(=O)N4CCCCCC4)cc3)nc12	–	–	–	149	–
Oc1ccc(-c2cn3cc(C(F)(F)F)ccc3n2)cc1	+	–	–	–	–
O=C(NCc1ccncc1)C(=O)NCC1OCCN1S(=O)(=O)c1cc(F)ccc1F (configuration not stated)	–	–	–	–	–
Cc1ccccc1Cc1c(C)nc2nc(SCC(=O)NCCCN3CCCC3)nn2c1C	·	–	–	136.0	–
Cc1ccc(CS(=O)(=O)c2cn(CC(=O)N3CCOCC3)c3ccccc23)cc1	–	–	–	–	–
COc1ccc(S(=O)(=O)N2CCCC2CNC(=O)C(=O)Nc2cccc(F)c2)cc1 (configuration not stated)	–	·	·	·	–
COc1ccc(Nc2cc(C)nc(NCc3ccccc3)n2)cc1	–	–	–	–	–
Nc1nn(-c2ccccc2)c(N)c1N=Nc1ccccc1F	–	–	129	–	–
CCOc1ccccc1-c1c2cc(O)c(=O)cc-2oc2cc(O)c(O)cc12	·	51	137	166	·
O=C(Nc1ccc(S(=O)(=O)N2CCCC2)cc1)c1cncc(Br)c1	·	·	·	·	–

Bioassay records deposited in PubChem by several laboratories.
